{
  "source": "PubChem BioAssay (NCATS)",
  "note": "Inconclusive results are not listed. Active and inactive are the calls of the source. Calls follow the shape of the dose curve; as a rule, active = well fitted cell-killing curve with a large enough effect; inconclusive = small, poorly fitted or top-dose-only effect, or effect the other way; inactive = no such curve, though single readings can be large or run the other way. % is scaled to controls: 0 for no effect and ±100 for the full control effect; potency is read from the fitted curve at half-maximal effect.",
  "data": [
    {"assay": "qHTS assay to identify small molecule inhibitors of chordoma cells - UCH-1 (AID 1259355); also: nearly all actives have a fitted effect of over 55% in size", "settings": "UCH-1 chordoma viability, CellTiter-Glo, 48 h, combination, with auranofin plus four topoisomerase inhibitors; series mostly up to 46.1 µM; activity, negative = inhibition: at the top concentration", "source_text": "NIH Chemical Genomics Center [NCGC]\nChordoma is a rare and slow growing tumor that can occur anywhere along the spine, from the base of the skull to the tailbone. Current treatment options for chordoma is surgery and radiation therapy for those who are not candidates for surgery. But chordomas tend to return in the same location or surrounding areas of the original tumor after surgery and/or radiation. Chemotherapy can slow down the progression of the tumor. As chordoma is slow growing, the general cytotoxic agents that kill fast growing cells are ineffective, and some patients have been reported to respond to molecularly targeted drugs.\nNCATS Pharmaceutical Collection (NPC) containing approximately 3000 clinically approved and investigational drugs were used to screen at 15 concentrations in a chordoma cell lines, UCH-1, to identify small molecule compounds that can inhibit chordoma cell growth.\nNCGC Assay Protocol Summary:\nHuman chordoma cell line UCH-1 was dispensed at 800 per well in 4uL of culture medium into white solid bottom 1536-well plates (Corning Life Sciences, Corning, NY) using a Multidrop Combi (Thermo Scientific, Waltham, MA) dispenser. The assay plates were incubated at 37 C and 5% CO2 for an overnight, and then 23nL of compounds dissolved in DMSO and positive control were transferred using a Pintool station (Wako, San Diego, CA). Compound treatment was followed by the addition of 1uL of the combination compounds (1uM Auranofin, 500nM each of Camptothecin, Doxorubicin, Rubitecan, and Topotecan) and assay medium to each well of the assay plates using Flying Reagent Dispenser (FRD, Aurora Discovery, San Diego, CA). The assay plates were incubated at 37 C and 5% CO2 for 48hr. Then 5uL of CellTiter-Glo reagent (Promega Corporation, Madison, WI) was added to each well of the assay plates using FRD. After 30min incubation at room temperature, the luminescence signal was quantified using a ViewLux plate reader (PerkinElmer, Shelton, CT).", "values": [
      {"smiles": "CCCCCN(CCCCC)C(=O)C(CCC(=O)O)NC(=O)c1ccc(Cl)c(Cl)c1", "note": "(stereo not given)", "activity, negative = inhibition": "-6.74% (inactive)"},
      {"smiles": "O=C(O)CCCCCCCC(=O)O", "activity, negative = inhibition": "-5.75% (inactive)"},
      {"smiles": "C[C@]12CC[C@@H]3c4ccc(O)cc4C[C@@H](CCCCCCCCCS(=O)CCCC(F)(F)C(F)(F)F)[C@H]3[C@@H]1CC[C@@H]2O", "note": "(stereo not given in full)", "activity, negative = inhibition": "-31.2% (inactive)"},
      {"smiles": "O=C1NCN(c2ccccc2)C12CCN(CCCC(c1ccc(F)cc1)c1ccc(F)cc1)CC2", "Potency": "31.6 µM (active)"},
      {"smiles": "NS(=O)(=O)c1cc2c(cc1Cl)NC(C1CC3C=CC1C3)NS2(=O)=O", "note": "(stereo not given)", "activity, negative = inhibition": "2.87% (inactive)"},
      {"smiles": "CN(C)[C@@H]1C(=O)C(C(N)=O)=C(O)[C@@]2(O)C(=O)C3=C(O)c4c(O)ccc(Cl)c4[C@@H](O)[C@H]3C[C@@H]12", "activity, negative = inhibition": "23.2% (inactive)"},
      {"smiles": "CCCC(C(=O)OCCN(CC)CC)(c1ccccc1)c1ccccc1", "activity, negative = inhibition": "0.764% (inactive)"},
      {"smiles": "CN(C)C(=O)Oc1ccc[n+](C)c1", "activity, negative = inhibition": "16.9% (inactive)"},
      {"smiles": "N[C@@H](COP(=O)(O)O)C(=O)O", "activity, negative = inhibition": "6.28% (inactive)"},
      {"smiles": "CN(C)C/C=C(/c1ccc(Br)cc1)c1cccnc1", "activity, negative = inhibition": "-5.67% (inactive)"},
      {"smiles": "CCN(CC)CCCN(c1ccccc1)C1Cc2ccccc2C1", "Potency": "31.6 µM (active)"},
      {"smiles": "Cc1ccc(=O)n(-c2ccccc2)c1", "activity, negative = inhibition": "-11.4% (inactive)"},
      {"smiles": "COc1cc2c(cc1OC)-c1cc(=Nc3c(C)cc(C)cc3C)n(C)c(=O)n1CC2", "Potency": "25.1 µM (active)"},
      {"smiles": "COc1ccc(CCN(C)CCCC(C#N)(c2cc(OC)c(OC)c(OC)c2)C(C)C)cc1OC", "note": "(stereo not given)", "activity, negative = inhibition": "-25% (inactive)"},
      {"smiles": "Cc1nc2c([nH]1)c(=O)n(C)c(=O)n2Cc1ccco1", "activity, negative = inhibition": "-4.74% (inactive)"},
      {"smiles": "Cc1nc2sccn2c(=O)c1CCN1CCC(=C(c2ccc(F)cc2)c2ccc(F)cc2)CC1", "activity, negative = inhibition": "6.25% (inactive)"},
      {"smiles": "CC(C)(Oc1ccc(CCNC(=O)c2ccc(Cl)cc2)cc1)C(=O)O", "activity, negative = inhibition": "-8.97% [at 20.6 µM] (inactive)"},
      {"smiles": "CN(C)CCCN1c2ccccc2Sc2ccc(C(F)(F)F)cc21", "activity, negative = inhibition": "-6.39% (inactive)"},
      {"smiles": "OCCN1CCN(CC/C=C2/c3ccccc3Sc3ccc(C(F)(F)F)cc32)CC1", "activity, negative = inhibition": "-26.9% (inactive)"},
      {"smiles": "O=C(CCNNC(=O)c1ccncc1)NCc1ccccc1", "activity, negative = inhibition": "-4.96% (inactive)"},
      {"smiles": "CCn1ccnc1CC1COc2ccccc2O1", "note": "(stereo not given)", "activity, negative = inhibition": "-7.82% (inactive)"},
      {"smiles": "C=CCc1ccccc1OCC(O)CNC(C)C", "note": "(stereo not given)", "activity, negative = inhibition": "-13.1% (inactive)"},
      {"smiles": "CN(C)CCOC(=O)COc1ccc(Cl)cc1", "activity, negative = inhibition": "-19.8% [at 20.6 µM] (inactive)"},
      {"smiles": "CN=C(NC#N)NCCSCc1nc[nH]c1C", "activity, negative = inhibition": "8.58% (inactive)"},
      {"smiles": "Brc1c(NC2=NCCN2)ccc2nccnc12", "activity, negative = inhibition": "3.01% (inactive)"},
      {"smiles": "CN(C)CC[C@@H](c1ccc(Br)cc1)c1ccccn1", "activity, negative = inhibition": "-12.9% (inactive)"},
      {"smiles": "CC(=O)OC(C)C[N+](C)(C)C", "note": "(stereo not given)", "activity, negative = inhibition": "-2.86% [at 20.6 µM] (inactive)"},
      {"smiles": "NCCCNCCSP(=O)(O)O", "activity, negative = inhibition": "-10.8% (inactive)"},
      {"smiles": "CCCCNC(=O)NS(=O)(=O)c1ccc(C)cc1", "activity, negative = inhibition": "5.37% (inactive)"},
      {"smiles": "c1cnc(N2CCN(Cc3ccc4c(c3)OCO4)CC2)nc1", "activity, negative = inhibition": "-16.5% (inactive)"},
      {"smiles": "CCO/C([O-])=N/c1c[n+](N2CCOCC2)no1", "activity, negative = inhibition": "5.23% [at 20.6 µM] (inactive)"},
      {"smiles": "NC/C=C/C(=O)O", "activity, negative = inhibition": "0.757% (inactive)"},
      {"smiles": "COc1ccc(CN(CCN(C)C)c2ccccn2)cc1", "activity, negative = inhibition": "-23.7% (inactive)"},
      {"smiles": "COC(=O)[C@H]1[C@H]2C[C@@H]3c4[nH]c5cc(OC)ccc5c4CCN3C[C@H]2C[C@@H](OC(=O)c2cc(OC)c(OC)c(OC)c2)[C@@H]1OC", "activity, negative = inhibition": "-1.79% (inactive)"},
      {"smiles": "COC(=O)C1=C(C)NC(C)=C(C(=O)OC(C)(C)CN(C)CCC(c2ccccc2)c2ccccc2)C1c1cccc([N+](=O)[O-])c1", "note": "(stereo not given)", "activity, negative = inhibition": "-25.4% (inactive)"},
      {"smiles": "FC(F)(F)c1ccccc1-n1ccnc1", "activity, negative = inhibition": "0.3% (inactive)"},
      {"smiles": "Cc1ccc(/C(=C\\CN2CCCC2)c2ccccn2)cc1", "activity, negative = inhibition": "2.66% (inactive)"},
      {"smiles": "Cc1nnc(SCC2=C(C(=O)O)N3C(=O)[C@@H](NC(=O)Cn4cnnn4)[C@H]3SC2)s1", "activity, negative = inhibition": "5.85% (inactive)"},
      {"smiles": "CNC1(C)C2CCC(C2)C1(C)C", "note": "(stereo not given)", "activity, negative = inhibition": "11.4% (inactive)"},
      {"smiles": "CCCCNc1c(C(=O)OCC)c(C)nc2c1cnn2CC", "activity, negative = inhibition": "-15% (inactive)"}
    ]}
  ]
}
